Screens: PubChem BioAssay, National Center for Advancing Translational Sciences (NCATS)
DT40 TDP1 CPT: growth inhibition of DT40 Tdp1-/-;hTDP1 cells with camptothecin (screen for TDP1 inhibitors). Potency, µM (highest dose often 46.2 µM), without a hit: top-dose activity change, negative = growth inhibition, usual class: inhibitors. actives 12% (n = 420,000). AID 686979. chicken DT40 Tdp1-/-;hTDP1 cells + 20 nM CPT, ATP luminescence, 48 h; also: potency is read from the fitted curve at half-maximal effect; nearly all actives have a fitted effect of over 55% in size
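Chicken DT40 Tdp1-/- cells complemented with human TDP1, 400 cells/well, exposed to compounds plus 20 nM camptothecin for at least 48 h at 37 C; viability read as ATP content by CellTiter-Glo luminescence.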
IL1B secr inh: blocks inflammasome-driven IL-1 beta release; THP-1 LPS/ATP IL-1B secretion, AlphaLISA, 16 h; stronger effect = lower value; activity change, % at 57.5 µM; actives 4.7% (n = 360,000); in the data active = activity change below about -50%; inconclusive = mostly about -30% to -49%
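Secreted IL-1B measured by AlphaLISA bead assay after 16 h compound exposure of THP-1 cells; compounds (final up to 57.5 uM) added 1 h before LPS (250 ng/mL) and ATP (1.25 mM) stimulation; lower signal means less secretion.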
DT40 TDP1 no CPT: qHTS for Inhibitors of human tyrosyl-DNA phosphodiesterase 1 (TDP1): qHTS in cells in absence of CPT; DT40 Tdp1-/- hTDP1 cells, no CPT, ATP luminescence, 48 h; Potency, µM (titrated, usually from 46.2 µM), inactives show at the top dose activity change, negative = growth inhibition, usual class: inhibitors; actives 15% (n = 420,000); also: potency is read from the fitted curve at half-maximal effect; nearly all actives have a fitted effect of over 55% in size
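DT40 Tdp1-/-;hTDP1 cells, no CPT (DMSO vehicle only), 400 cells/well; compounds pin-transferred; ≥48 hr, 37 °C; CellTiter-Glo 30 min RT dark, luminescence read.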
HT1080NT lethal: kills 2HG-producing HT-1080-NT fibrosarcoma cells; HT-1080-NT fibrosarcoma viability, CellTiter-Glo ATP luminescence, 48 h; Potency, µM (titrated, usually from 46.1 µM), without a hit: at the top dose activity, negative = less viability, most hits filed as cytotoxic; actives 1.6% (n = 360,000);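 also: NT is the 2HG producing partner of a matched IDH1 knockdown line; potency is read from the fitted curve at half-maximal effect; 0% = DMSO-treated cells and -100% = media-only wells without cells; nearly all actives have a fitted effect of over 55% in size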
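HT-1080-NT; 750 cells/well; 5% FBS RPMI; 48 h compound, 37 degrees C; CellTiter-Glo luminescence; curve fitting and curve-class assignment.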
HT1080 IDH1KD tx: HT-1080 IDH1 knockdown cell toxicity (counter line). HT-1080 IDH1 knockdown viability, ATP luminescence, 48 h. Potency, µM (doses to about 46.1 µM), for inactives: top-dose activity, negative = toxicity, actives largely listed as cytotoxic. actives 2% (n = 360,000). AID 686971;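 also: potency is read from the fitted curve at half-maximal effect; 0% = DMSO wells and -100% = cell-free medium wells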
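After a 2 h attachment period, IDH1KD HT-1080 cells took pin-transferred compound for 48 h at 37 °C; ATP-based luminescence after 10 min room-temperature reagent incubation reported viability.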
The depositor's hits bear a star; ? = inconclusive; nt = no result shown. Shown are actives, neighbours in structure and some others; about 19% of the full set was active somewhere. Unless noted, calls follow the shape of the dose curve; as a rule, active = well fitted curve in the direction sought with a large enough effect; inconclusive = small, poorly fitted or top-dose-only effect, or another doubt; inactive = no such curve, though single readings can be large; an effect the other way counts as inactive or inconclusive. Unless noted, % is scaled to controls: 0 for no effect and ±100 for the full control effect.

SMILES | DT40 TDP1 CPT | IL1B secr inh | DT40 TDP1 no CPT | HT1080NT lethal | HT1080 IDH1KD tx
CCOc1ccc2[nH]c(=O)c(CN(CCN3CCCC3)C(=S)Nc3ccccc3OC)cc2c1 | -28.9% | -62.1* | -19.1% | ? | ?
CCCc1cc(C(=O)Nc2cccc(Cl)c2)no1 | 0.3% | -13.2 | 7.9% | -8.3% | 2.0%
O=C(CC1Sc2ncnn2C1=O)Nc1ccc(Br)cc1 (stereo not drawn) | 2.06µM* | -11.5 | 4.61µM* | -10.6% | -4.2%
N#Cc1ccc(CN2CC3(CCN(C(=O)c4cc(C(F)(F)F)cc(C(F)(F)F)c4)CC3)C2)cc1 | 20.6µM* | nt | 10.3µM* | nt | nt
Cn1c(C(=O)NCCCN2CCc3ccccc3C2)cc2c(=O)n(C)c3ccccc3c21 | ? | -53.2* | ? | -8.8% | -14.0%
CN1CCN(/N=C/c2ccc(-c3ccccc3)cc2)CC1 | ? | -55.4* | ? | -3.4% | -7.8%
CC1CC[C@@]2(C(=O)O)CCC3(C)C(=CCC4[C@]5(C)CC(O)C(O)[C@](C)(CO)C5C(O)C[C@@]43C)C2C1C (stereo partly drawn) | 1.0% | nt | 0.4% | nt | nt
O=C(/C=C/c1ccccc1Cl)N(Cc1ccc(Cl)cc1)C1CCS(=O)(=O)C1 (stereo not drawn) | ? | -57.2* | ? | -25.7% | ?
COc1ccc(CN2CC(=O)N(c3ccc(C)cc3)C2=S)cc1OC | 0.0% | -4.0 | ? | -5.9% | -8.1%
COc1ccc(OC)c(C(=O)c2ccccc2)c1 | -11.7% | 0.0 | -12.9% | 1.0% | -18.9%
CCc1ccc(NC(=O)C2CCN(S(=O)(=O)c3ccc4c(c3)NC(=O)C(C)S4)CC2)cc1 (stereo not drawn) | 18.4µM* | -10.3 | ? | ? | -25.6%
COc1cc(/C=C/C(=O)Nc2cccc(S(=O)(=O)NC3=NCCCCC3)c2)ccc1OCC#N | ? | -56.1* | 25.9µM* | ? | ?
CC(C)CC(C)c1cc(N)nc2nc3ccccc3n12 (stereo not drawn) | ? | 69.8 | ? | -15.6% | -11.3%
CCn1cc(CN2CCCC(C(=O)Nc3cccc(-c4cc5ccccc5[nH]4)c3)C2)cn1 (stereo not drawn) | 4.0% | -81.0* | ? | 16.4µM* | ?
COc1ccc2c(c1)sc1ncc(C(=O)NCc3ccccc3F)c(=O)n12 | 12.6% | nt | -6.7% | nt | nt
COc1ccc(C(=O)c2ccc([N+](=O)[O-])cc2Cl)cc1 | -1.3% | -22.3 | ? | -6.1% | -0.5%
COc1ccc(-c2ccc(C(=O)Nc3ccccc3)c3occc23)c(C)c1 | 20.6µM* | 0.9 | ? | ? | ?
O=C(Cn1cc(/C=C\[N+](=O)[O-])c2ccccc21)Nc1ccccc1 | 20.6µM* | -95.7* | 14.6µM* | ? | 3.66µM*
Cc1nc2nc(SCC(=O)NCCN3CCOCC3)nn2c(C)c1Cc1ccccc1 | 3.9% | 16.3 | 3.3% | -0.1% | -1.9%
C/C(=N\NC(=O)c1ccc(CSc2cccc3cccnc23)cc1)C1CCCCC1 | 12.6% | -4.4 | -9.7% | -8.5% | -9.7%
CCCCCCC(C)NC(=S)Nc1cc(S(=O)(=O)N(C)C)ccc1C (stereo not drawn) | ? | -2.4 | 23.1µM* | -10.6% | ?
CCOC(=O)C1CCCN(S(=O)(=O)CCNC(=O)c2cccc(OC)c2)C1 (stereo not drawn) | -37.0% | -68.2* | -45.5% | -8.4% | -5.2%
Oc1ccccc1/C=N/Nc1ccccc1 | -10.3% | 23.7 | -6.2% | ? | 9.2µM*
O=c1c2c3c(sc2n(Cc2cc(=O)n4ccccc4n2)c(=O)n1-c1ccccc1)CCC3 | 2.5% | nt | -8.5% | nt | nt
O=C(COC(=O)c1ccc(N2CCCC2=O)cc1)NCc1ccco1 | -7.5% | 13.6 | 3.7% | 6.6% | 6.7%
SMILES | DT40 TDP1 CPT | IL1B secr inh | DT40 TDP1 no CPT | HT1080NT lethal | HT1080 IDH1KD tx
Cc1[nH]cnc1C(=O)N/N=C/c1ccc([N+](=O)[O-])s1 | 11.6µM* | 16.9 | 10.3µM* | -16.8% | -24.8%
Cc1cc(C)c(C)c(S(=O)(=O)N2CCN(c3ccccn3)CC2)c1C | -23.3% | 10.9 | -4.7% | -17.0% | -0.3%
CCOc1ccc(CNC(=O)c2ccc3nc(CC)c(CC)nc3c2)cc1 | 16.4µM* | nt | 18.4µM* | nt | nt
COc1ccc(Cn2c(=O)[nH]c3cc(C(=O)N4CCN(c5ccccc5OC)CC4)ccc3c2=O)cc1 | ? | -6.9 | 23.1µM* | ? | -19.0%
O=C(Cn1c(=O)c2cccn2c2cccnc21)NCc1ccccc1F | 0.7% | nt | -25.1% | nt | nt
COc1cccc(CN2CCN(c3ncccn3)CC2)c1 | -15.9% | -18.7 | -14.2% | -2.6% | -2.4%
Cc1cc(C)cc(C(=O)NC(=S)Nc2ccc3c(c2)OCCO3)c1 | 16.4µM* | -15.7 | ? | -2.9% | 10.1%
CCOC(=O)c1nnc(-c2ccccc2)nc1N1CC(C)OC(C)C1 (stereo not drawn) | -6.2% | -7.7 | -20.2% | 11.1% | 0.6%
O=C1/C(=C/c2ccccc2Cl)SC(=S)N1CCC(=O)N1CCCCC1CCO (stereo not drawn) | 16.4µM* | ? | 10.3µM* | -4.6% | -5.5%
CC(C)Cc1ccc(C(=O)Nc2ccc(Cc3ccncc3)cc2)o1 | ? | -91.1* | ? | -24.6% | -24.4%
CCOC(=O)C1=C(CN2CCN(c3ccccc3)CC2)NC(=O)NC1c1ccc(C)cc1 (stereo not drawn) | 25.9µM* | nt | ? | nt | nt
O=C(Cc1ccccc1)Nc1cccc(N2C(=O)C=CC2=O)c1 | 5.17µM* | -67.3* | 4.61µM* | -11.7% | ?
Cc1oc(C(C)(C)C)cc1-c1cc(NC(=O)c2ccc([N+](=O)[O-])cc2)n[nH]1 | ? | -63.3* | ? | ? | -26.7%
O=C(NCC(O)c1ccc([N+](=O)[O-])cc1)Nc1ccccc1 (stereo not drawn) | -21.1% | 12.2 | -1.4% | -9.4% | 0.2%
Clc1cccc(N2CCN(c3ncnc4c3nc3n4CCCCC3)CC2)c1 | 14.6µM* | nt | 10.3µM* | nt | nt
COc1ccc(C=C(C(C)=O)C(=O)c2ccccc2)cc1 | ? | -94.3* | ? | 23.1µM* | 23.1µM*
C=CCC[C@H](Cc1ccc(F)cc1)C(=O)OC[C@@H](NC(=O)[C@H](CC=C)CC(=O)NCCO)C(C)(C)C | ? | -3.5 | ? | 27.9% | 0.0%
Cc1ccc(S(=O)(=O)N2CCC(NC(=O)c3cccnc3)CC2)cc1Cl | 1.9% | -3.8 | -14.9% | 0.6% | -3.6%
O=C(CN1C(=O)C(=O)N(C2CCCC2)C1=O)Nc1ccc(N2CCOCC2)cc1 | -2.7% | 1.4 | -1.7% | 1.0% | 7.0%
